Consider 109 sequences from PMC5836133, “The intracellular immune receptor Rx1 regulates the DNA-binding activity of a Golden2-like transcription factor”.

Whole data set: some 16,000 sequences, median “e-score” near -0.044, cut for the highest 2% near 0.38. Only a selection was taken, and the highest values are over-represented in it overall.

For the test, the target named is T1, GST-NbGlk1(82-244) (Nicotiana benthamiana).
T1 chain: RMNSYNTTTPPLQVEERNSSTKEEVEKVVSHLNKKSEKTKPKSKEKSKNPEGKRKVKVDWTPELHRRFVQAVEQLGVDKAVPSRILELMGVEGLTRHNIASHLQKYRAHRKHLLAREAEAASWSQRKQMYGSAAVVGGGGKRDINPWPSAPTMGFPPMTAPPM
Briefly: protein-binding microarray; NbGlk1 is a Golden2-like transcription factor of Nicotiana benthamiana; high values mean tight binding. The note with it: protein: recombinant; tags: GST (pTH6838); dsDNA, one strand shown.
With ATCTCGAA, the binding signal was 0.367 ± 0.06 E-score.
In the case of AGGGATAT it was 0.353 ± 0.00472 E-score; in that of AGGGAAAT, 0.334 ± 0.0487 E-score.
Turning to AATCGAGC, the binding signal worked out at 0.207 ± 0.052 E-score.
In the case of AGCAAAAT it was 0.241 ± 0.0294 E-score; in that of ATCCGGAG, 0.233 ± 0.0472 E-score; in that of AATCCAAT, 0.408 ± 0.0114 E-score.
Next, AAATTTAT: 0.22 ± 0.0544 E-score.
For the sequence ACCAATAT, the binding signal is 0.204 ± 0.0315 E-score.
In the case of CAGATCGG it was 0.215 ± 0.0844 E-score; in that of AATCCCTC, 0.293 ± 0.0225 E-score; in that of ATCCCGCA, 0.289 ± 0.00853 E-score.
For the sequence AGATCGCA, the binding signal is 0.396 ± 0.016 E-score.
Next, ATCGAGAT: 0.327 ± 0.0101 E-score.
In the case of AATCGGGT it was 0.272 ± 0.0576 E-score.
In the case of ATCTGAGC it was 0.219 ± 0.0796 E-score.
ATTGCGTC: the binding signal was 0.2709 ± 0.000439 E-score.
In the case of ATTCGCTC it was 0.231 ± 0.0553 E-score; in that of AATCCTGA, 0.399 ± 0.0138 E-score; in that of AGATTATC, 0.398 ± 0.0119 E-score.
In the case of ATTGCGAC it was 0.346 ± 0.0296 E-score.
For AAATCTGA, the binding signal is 0.469 E-score.
In the case of ATCGTCAA it was 0.231 ± 0.0882 E-score; in that of AGGGATTC, 0.359 ± 0.0107 E-score.
Next, ACCCAGAT: 0.247 ± 0.0788 E-score; ATTCGCGA: 0.318 ± 0.058 E-score; AGATTTCA: 0.467 ± 0.0101 E-score.
Next, AAGAATCC: 0.455 ± 0.016 E-score.
In the case of ACATATCA, the binding signal was determined as 0.216 ± 0.0561 E-score.
Next, ATGAGATA: 0.20921 ± 0.000115 E-score; ATTCCCCC: 0.37 ± 0.0231 E-score; AGAGGAAT: 0.21 ± 0.0368 E-score.
Next, ATCAGGAA: 0.288 ± 0.064 E-score.
As to AAGAGATT, the binding signal was 0.4 ± 0.035 E-score.
In the case of ACGTGATC it was 0.232 ± 0.0142 E-score.
Next, ACGTGGAT: 0.283 ± 0.0431 E-score; AATATCAA: 0.322 ± 0.0489 E-score; ATTTCGTC: 0.303 ± 0.0104 E-score.
Turning to AATTAGAT, the binding signal came out at 0.224 ± 0.00637 E-score.
On to AATCAATT, for which the binding signal worked out at 0.213 ± 0.116 E-score.
Consider ATCTTTGG, for which the binding signal came out at 0.304 ± 0.0128 E-score.
In the case of ATCCTCGC it was 0.205 ± 0.0887 E-score; in that of ATACCGCA, 0.211 ± 0.101 E-score; in that of CAAGATTG, 0.308 ± 0.0144 E-score.
For AACGTAAT, the binding signal is 0.361 ± 0.0152 E-score.
Regarding ATAGATTG, the binding signal is 0.327 ± 0.0261 E-score.
With AAATCTAT, the binding signal stood at 0.419 ± 0.0237 E-score.
Next, ATGATCTC: 0.237 ± 0.0252 E-score.
Next, AGCGCAAT: 0.303 ± 0.0261 E-score.
In the case of AGATTATG it was 0.35 ± 0.0249 E-score; in that of AATCTGTG, 0.411 ± 0.0099 E-score.
For the sequence AATTCTAT, the binding signal stood at 0.22 ± 0.114 E-score.
Next, ATTCGCTG: 0.298 ± 0.0414 E-score; ATGGGAAT: 0.296 ± 0.0441 E-score.
In the case of ATTACGTA it was 0.354 ± 0.0309 E-score.
Next, AGCGAATC: 0.4592 ± 0.00447 E-score; AGATTCCC: 0.493 ± 0.00512 E-score.
For AATATTAG, the binding signal was found to be 0.209 ± 0.0412 E-score.
In the case of ATAGTAAT it was 0.315 ± 0.0567 E-score.
Next, CAAATTAC: 0.275 ± 0.0131 E-score.
In the case of ATCTGGTA, the binding signal came to 0.238 ± 0.087 E-score.
Next, ATTTTCCA: 0.294 ± 0.00656 E-score; ATATCCCG: 0.317 ± 0.0686 E-score.
As to ATCCAGTG, the binding signal was determined as 0.221 ± 0.123 E-score.
In the case of AATTTATA it was 0.264 ± 0.104 E-score.
Next, ATACGCGC: 0.223 ± 0.0538 E-score; ATTGTGTC: 0.225 ± 0.0437 E-score.
With ATAAAAAT, the binding signal was 0.292 ± 0.0292 E-score.
Next, AATCCTGC: 0.356 ± 0.0181 E-score.
In the case of AGATACGA it was 0.332 ± 0.0469 E-score; in that of AAACAGAT, 0.229 ± 0.0973 E-score.
In the case of AATCACCA it was 0.26 ± 0.00706 E-score; in that of ATCTTTTG, 0.24 ± 0.0872 E-score; in that of AATCCGCG, 0.396 ± 0.0375 E-score.
As to ATATTCTA, the binding signal was determined as 0.25 ± 0.0067 E-score.
Regarding AATATCCC, the binding signal was 0.339 ± 0.0252 E-score.
In the case of ATTCTTAG it was 0.253 ± 0.0124 E-score; in that of AAGCAAAT, 0.207 ± 0.0438 E-score.
In the case of AGGAATCG it was 0.295 ± 0.0158 E-score; in that of ATCACGAT, 0.29 ± 0.0315 E-score.
In the case of ATTTCATA it was 0.353 ± 0.0105 E-score.
For the sequence ATAGAATC, the binding signal came to 0.397 ± 0.032 E-score.
Turning to ATTCCGAG, the binding signal worked out at 0.275 ± 0.0409 E-score.
Next, AATCCCTG: 0.283 ± 0.0408 E-score; ATTCGAAT: 0.221 ± 0.203 E-score.
In the case of AGGGGAAT, the binding signal stood at 0.32 ± 0.0496 E-score.
In the case of AGGATCCT it was 0.307 ± 0.0236 E-score; in that of AATCGATG, 0.268 ± 0.0785 E-score; in that of ATATGCTA, 0.224 ± 0.0529 E-score.
Next, AATCTAAC: 0.413 ± 0.0271 E-score; AATCCGTC: 0.39 ± 0.0333 E-score; AATCTGTA: 0.414 ± 0.00915 E-score.
Next, AAGATTAC: 0.454 ± 0.0269 E-score; ATAGGAAT: 0.275 ± 0.0501 E-score.
With ACCGAAAT, the binding signal was 0.338 ± 0.0315 E-score.
For ATCCTCCG, the binding signal turned out to be 0.257 ± 0.0282 E-score.
As for ATTGCACG, the binding signal was determined as 0.251 ± 0.046 E-score.
Next, AATCAAGC: 0.22 ± 0.0411 E-score; ATAAAGAT: 0.279 ± 0.0792 E-score.
In the case of ATATCCTG it was 0.373 ± 0.0434 E-score; in that of ATTGAAAA, 0.214 ± 0.0168 E-score; in that of AATCTGCG, 0.444 ± 0.00526 E-score.
In the case of ATTTCAAG it was 0.23 ± 0.00665 E-score.
On to ATCCTGGA, for which the binding signal is 0.296 ± 0.0334 E-score.
In the case of ATTATCCG it was 0.279 ± 0.01 E-score; in that of AATCTCCA, 0.389 ± 0.05 E-score; in that of AAAAAATC, 0.439 ± 0.0166 E-score.
As to AATAGAAT, the binding signal was 0.2556 ± 0.00204 E-score.
Next, AATCCCGG: 0.326 ± 0.0261 E-score.
